Reference: PubChem BioAssay (Tox21)
Several values for one entry are separate records, joined by “and”; a condition that tells them apart may be missing. Equal values may be shown once. Records with an inconclusive call do not appear. Unmarked numbers belong to inactive results. Activity calls are given as the source filed them. The call rests on the fitted dose curve.

Assay: qHTS assay to identify small molecule agonists of the AP-1 signaling pathway - cell viability counter screen (AID 1159525); further: nearly all actives have a fitted effect of over 55% in size
Conditions: ME-180 (cervical carcinoma) AP-1-bla cells viability, ATP luminescence, 5 h; series mostly up to 76.8 µM; viability change, negative = cytotoxic: at the top concentration
From the text: National Center for Advancing Translational Sciences [NCATS]
NIH Chemical Genomics Center [NCGC]
U.S. Environmental Protection Agency [EPA]
National Institutes of Environmental Health Sciences [NIEHS]
National Toxicology Program [NTP]
U.S. Food and Drug Administration [FDA]
Activator protein-1 (AP-1), a transcription factor, plays an important role in tumor genesis by regulating genes involved in cell proliferation, differentiation, apoptosis, and angiogenesis. AP-1 activity is induced by a complex network of signaling pathways that involves extracellular signals, such as growth factors. The AP-1 protein complex formed from c-Fos and c-Jun binding to the AP-1 response element results in transcriptional activation of genes containing such elements within their promoter.
Low molecular weight molecules have been discovered and developed to modulate various components of these signaling pathways, for example, MAP kinase inhibitors. However, many points of pathway modulation remain untested due to the lack of chemical probes making this signaling locus of general interest.
Using a beta-lactamase reporter-gene under control of the AP-1 response element, a cell-based assay [CellSensor(TM) AP-1-bla ME-180 developed by Invitrogen Corp.] was used to measure EGF-induced signaling. The Tox21 10K library compounds were measured for their ability to positively modulate the action of EC50 EGF on reporter gene activity. Compounds were screened in a 15-pt titration series in 1536-well format. The cytotoxicity of the Tox21 compound library against this cell line was tested in parallel by measuring the intra cellular ATP content in the same wells.
Tox21 Assay Protocol Summary:
2500 cells/5uL in Opti-MEM medium containing 0.5% dialyzed FBS, 0.1 mM NEAA, 1 mM sodium pyruvate and 10 mM HEPES was dispensed into 1536-well black wall/clear bottom plates using a Multidrop dispenser and cells were cultured at 37 degrees Celsius overnight. Next day 23 nL of compounds dissolved in DMSO, positive controls or DMSO were delivered to each well using a pin tool. The plates were incubated at 37 degrees Celsius for 5 hours. 1 uL of LiveBLAzerTM B/G FRET substrate (Solution A+B+C+D) was added to each well using a Flying Reagent Dispenser. After incubated at room temperature for 2.5 hours the plates were measured on an EnVision plate reader at Excitation 405nm, Emission1=460nm and Emission 2=530nm. The %Activity was determined from the ratio of 460nm/530nm.
After the plates were read for Beta-Lactamase assay on Envision; 3 ul Cell Titer Glo (Promega) was added to measure the cytotoxicity and the plates were then incubated at RT in dark for 30 min. The luminescence was read on ViewLux (Perkin Elmer, Shelton, CT) using 6 sec exposure. ViewLux data was expressed as relative luminescence units.
For primary data analysis, raw plate reads for each titration point were first normalized relative to […] EGF control (100%) and DMSO only wells (basal, 0%).
For primary data analysis for viability assay, raw plate reads for each titration point were first normalized Tetra n-octyl ammonium bromide control (-100%) and DMSO (control, 100%).
Potency means the concentration at half of the fitted maximal effect.

| SMILES | Potency | viability change, negative = cytotoxic |
| --- | --- | --- |
| CCCCCCCCCCCCCC[P+](CCCCCC)(CCCCCC)CCCCCC (tested in a mixture with another compound) | 21.9 µM (active) | – |
| CN(CCCC(=O)c1cccnc1)N=O | – | 1.1% |
| Cc1cccc(OP(=O)(Oc2cccc(C)c2)Oc2cccc(C)c2)c1 | – | -13.7% |
| [Cl][Sn]([c]1ccccc1)([c]1ccccc1)[c]1ccccc1 | 10.4 µM (active) | – |
| CN(C)CCc1c[nH]c2ccc(O)cc12 | – | -15.5% |
| CC(C)(C)C(O)C(Oc1ccc(-c2ccccc2)cc1)n1cncn1 (stereo not given) | – | -15% |
| C[C@@H]1O[C@@H](O[C@H]2C[C@@H](O)[C@]3(CO)[C@H]4[C@H](O)C[C@]5(C)[C@@H](C6=CC(=O)OC6)CC[C@]5(O)[C@@H]4CC[C@]3(O)C2)[C@H](O)[C@H](O)[C@H]1O | – | -26.3% |
| CCC[CH2][Sn]([CH2]CCC)([CH2]CCC)[O]C(=O)c1ccccc1 | 1.23 µM (active) | – |
| CC(C)(C)c1cc([N+](=O)[O-])cc(C(C)(C)C)c1O | – | -14.9% |
| Cc1cc(C)c(C2=C(OC(=O)CC(C)(C)C)C3(CCCC3)OC2=O)c(C)c1 | – | 2.09% |
| c1ccc2c(c1)OCC(C1=NCCN1)O2 (stereo not given) | – | 21.4% [at 35.3 µM] |
| CCCCOCN(C(=O)CCl)c1c(CC)cccc1CC | – | -6.07% |
| CC(C)(O)c1cnn2c(-c3ccc(F)c(-c4c(F)cccc4C#N)c3)cnc2n1 | – | -2.35% |
| CC1CCC(C(C)C)C(OC(=O)c2ccccc2N)C1 (stereo not given) | 38.4 µM (active) | – |
| CC1(C)CC/C(=C/c2ccc(Cl)cc2)C1(O)Cn1cncn1 (stereo not given) | – | -4.85% |
| COC[C@H](C)N(C(=O)CCl)c1c(C)csc1C | – | 1.27% |
| CCCN(CCC)c1c([N+](=O)[O-])cc(S(N)(=O)=O)cc1[N+](=O)[O-] | 43.6 µM (active) | – |
| Fc1cccc(Cl)c1CCl | – | -9.87% |
| Clc1ccc(CCC(Cn2ccnc2)Sc2c(Cl)cccc2Cl)cc1 (stereo not given) | 26.8 µM (active) | – |
| ClC(Cl)=C(Cl)Cl | – | 6.12% |

| SMILES | Potency | viability change, negative = cytotoxic |
| --- | --- | --- |
| c1ccc2cc3c(cc2c1)-c1cccc2cccc-3c12 | – | 6.75% |
| N#C/C=C/C#N | – | 1.59% |
| C[As+](C)(C)CC(=O)[O-] | – | -2.87% |
| CN(CCCC(O)c1cccnc1)N=O (stereo not given) | – | -11% |
| CCCCOP(=O)(CCCC)OCCCC | – | -0.469% |
| CC(C)CBr | – | 11.1% |
| CC(c1ccc(O)cc1)c1ccc(O)cc1 | inactive | – |
| CC(Cl)CN(C)C (stereo not given) | – | -8% |
| CC(C)C(=O)Cl | – | 2.59% |
| Cl/C=C\CCl | – | 0.648% |
| CN(C)S(=O)(=O)N(SC(F)(Cl)Cl)c1ccccc1 | 34.7 µM (active) | – |
| ClC1=C(Cl)[C@]2(Cl)[C@@H]3[C@@H](Cl)[C@@H](Cl)C[C@@H]3[C@@]1(Cl)C2(Cl)Cl | – | 8.15% |
| CCCCCCCCCCCCCCCC[N+](C)(C)C | 49 µM (active) and 26.8 µM (active) | – |
| N#CCCSCCC#N | – | -7.34% |
| Cc1cc(Cl)ccc1O[C@H](C)C(=O)O | – | 2.19% |
| Cc1ccc(C(=O)Cl)cc1 | – | 8.18% |
| N#CSCSC#N | 25.1 µM (active) and 21.7 µM (active) | – |
| CCCCCCCCCCCCCN1CC(C)OC(C)C1 (stereo not given) | – | 1.19% |
| CN(C)c1ccc(N=Nc2ccccc2)cc1 | – | 4.07% |
| SCc1ccco1 | – | 0.176% |
